Results reported in publication PMC4336329 (PLoS ONE, 2015).
The campaign covered roughly 310,000 compounds. About 14,000 (4.5%) showed an effect of 50% or more. The effect is printed as a negative number. The entries come from a sample that favours strong results as a whole.

Target: human ether-à-go-go-related gene (hERG) potassium channel (human, UniProt Q12809)
Assay: primary screen, population patch clamp on CHO cells stably expressing hERG; higher = less effect of the substance
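Also: peak tail current of the secondary pulse compared with the same well before compound.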

Chain of human ether-à-go-go-related gene (hERG) potassium channel (Q12809 whole entry, looked up): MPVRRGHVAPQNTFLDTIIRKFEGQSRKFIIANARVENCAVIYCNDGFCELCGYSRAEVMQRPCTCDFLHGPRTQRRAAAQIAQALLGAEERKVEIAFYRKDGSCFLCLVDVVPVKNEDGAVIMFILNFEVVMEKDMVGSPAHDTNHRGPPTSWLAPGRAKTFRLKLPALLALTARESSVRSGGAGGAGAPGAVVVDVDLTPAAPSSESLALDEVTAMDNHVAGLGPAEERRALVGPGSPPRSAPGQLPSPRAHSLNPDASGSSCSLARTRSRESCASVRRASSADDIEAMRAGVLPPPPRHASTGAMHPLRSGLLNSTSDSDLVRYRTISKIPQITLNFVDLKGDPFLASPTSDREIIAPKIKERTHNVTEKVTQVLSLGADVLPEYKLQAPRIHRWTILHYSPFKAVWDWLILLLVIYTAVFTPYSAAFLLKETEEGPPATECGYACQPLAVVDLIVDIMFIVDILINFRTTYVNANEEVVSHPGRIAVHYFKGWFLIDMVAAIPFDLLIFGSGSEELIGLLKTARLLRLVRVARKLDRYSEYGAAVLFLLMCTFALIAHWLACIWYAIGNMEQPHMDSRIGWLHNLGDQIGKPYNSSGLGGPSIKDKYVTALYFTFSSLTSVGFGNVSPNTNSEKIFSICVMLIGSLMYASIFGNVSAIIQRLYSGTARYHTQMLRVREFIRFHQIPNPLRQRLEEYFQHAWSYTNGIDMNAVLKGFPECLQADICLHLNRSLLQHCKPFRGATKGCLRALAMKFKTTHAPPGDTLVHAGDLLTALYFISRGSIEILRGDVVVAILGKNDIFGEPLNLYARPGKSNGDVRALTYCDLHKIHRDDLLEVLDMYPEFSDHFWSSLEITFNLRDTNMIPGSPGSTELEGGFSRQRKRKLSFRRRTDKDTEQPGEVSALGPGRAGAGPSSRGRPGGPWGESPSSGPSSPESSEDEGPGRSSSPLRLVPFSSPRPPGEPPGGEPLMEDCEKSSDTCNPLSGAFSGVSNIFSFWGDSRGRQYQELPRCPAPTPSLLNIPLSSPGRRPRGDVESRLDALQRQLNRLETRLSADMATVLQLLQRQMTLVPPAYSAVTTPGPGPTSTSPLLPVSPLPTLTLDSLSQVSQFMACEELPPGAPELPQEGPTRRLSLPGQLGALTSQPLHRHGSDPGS

SMILES | hERG current change (%, negative = inhibition) at 10uM [%]
CCOC(=O)c1ccc(NC(=O)N2CCN(Cc3ccccc3)CC2)cc1 | -11.1
Cc1cccc(OCC(=O)N2CCN(C(=O)c3cccs3)CC2)c1 | -7.23
Cc1ccc(CC(=O)N2CCN(c3ccc([N+](=O)[O-])cc3)CC2)cc1 | -62.1
OCc1nnc2c3ccccc3c(-c3ccccc3)nn12 | -4.77
Cc1ccc(S(=O)(=O)N2CCC(C(=O)N3CCN(c4ccccn4)CC3)CC2)cc1 | -19.4
OCC1(Cc2ccc(F)cc2F)CCCN(CCCc2ccccc2)C1 (centres unmarked) | -82.9
COc1ccc(NS(=O)(=O)c2cccc(C(=O)NCC(c3ccc(OC)cc3)N3CCCC3)c2)cc1 (centres unmarked) | -46.7
O=C(c1ccc(-c2ccccc2Cl)o1)N1CCN(S(=O)(=O)c2cccs2)CC1 | 15.9
Cc1cccc(NC(=S)NC(C)C(c2ccccc2)N2CCN(C)CC2)c1C (centres unmarked) | -50
CCCNS(=O)(=O)c1ccc(OCC(=O)N2CCN(Cc3ccc4c(c3)OCO4)CC2)c(C)c1 | -61.6
Br.CC(C)(C)C(=O)Cn1c(=N)n(Cc2ccccc2)c2ccccc21 | -48.2
S=C(Nc1ccccc1)Nc1nc2ccccc2n1CCOc1ccc(Br)cc1 | 11.6
COCCCn1c(=N)c(C(=O)NCC2CCCO2)cc2c(=O)n3ccccc3nc21 (centres unmarked) | -64.3
CCOc1cc(C)c(S(=O)(=O)N2CCCC2)cc1C | -14.6
Cc1ccc(-c2nc3c(=O)n(C)c4ccccc4c3o2)cc1 | 22.3
Cc1cc(C)n(CC(O)COc2ccc(F)cc2)n1 (centres unmarked) | 9.76
CC(C)Cc1cc(CN2CCC(CO)(Cc3cccc(C(F)(F)F)c3)CC2)[nH]n1 | -78
CC1CCCC(NC(=O)COC(=O)CN2C(=O)C3CCCCC3C2=O)C1C (centres unmarked) | 10.3
Cc1cc(C)c(C)c(S(=O)(=O)N2CCC(C(=O)NCCCN3CCCC3=O)CC2)c1C | -70
COc1ccc(C(CC(=O)NCCN2CCOCC2)NS(=O)(=O)c2ccc(C)cc2)cc1 (centres unmarked) | 5.28
Cc1ccccc1CS(=O)(=O)Cc1ccc(C(=O)NCCCN2CC(C)CC(C)C2)o1 (centres unmarked) | -36.1
Cc1ccnc(NC(=O)CN(C)S(=O)(=O)c2cccc3nsnc23)c1 | 7.8

SMILES | hERG current change (%, negative = inhibition) at 10uM [%]
COc1ccc(Nc2cc(Nc3ccccc3)ncn2)cc1 | 11.5
Cc1ccc(-n2cc(CN3CCN(Cc4nccn4C)CC3)c(-c3cccc(C)c3)n2)cc1 | -62.7
Cc1nc2sccn2c(=O)c1S(=O)(=O)N1CCN(c2ccccc2)CC1 | -11.2
COc1cccc(CC(=O)OCC(=O)N2CCN(c3ccc(F)cc3)CC2)c1 | -60.6
CCC(=O)Nc1ccc2c(c1)nc(CCN1CCCCC1)n2C | 7.26
c1ccc2c(Nc3ccc4c(c3)OCCO4)c3c(nc2c1)CCCC3 | -92.4
c1cncc(CNc2nc(-c3cccnc3)nc3ccccc23)c1 | -25.3
CCOCCCNC(=S)N1CCN(C(=O)C(=O)Nc2ccc(C(=O)OC)cc2)CC1 | -40.6
COC(=O)[C@H](CCSC)NC(=O)Nc1ccc(C)c(C)c1 | -83.6
O=C(NCC1CCCO1)c1ccc(CSCc2cccc(F)c2)o1 (centres unmarked) | -7.59
CN1C(C(=O)NCc2ccc(OC(F)(F)F)cc2)CC2Cn3c(nc4cc(Cl)c(Cl)cc43)C21 (centres unmarked) | -77.9
CC/C=C/C(=O)N1CC2(CC(c3cccc(NC(=O)CC)c3)=NO2)C[C@H]1C(N)=O (some centres unmarked) | 13.6
COc1ccc(CCC(=O)Nc2nc3ccccc3[nH]2)cc1OC | -55.7
CC(=O)N1c2ccc(S(=O)(=O)N3CCC(C(=O)Nc4cccc(C(F)(F)F)c4)CC3)cc2CC1C (centres unmarked) | 11.7
Cc1ccccc1CNC(=O)/C=C\C(=O)O | 3.23
O=C(CSc1ncccn1)NCc1ccc2c(c1)OCO2 | 11.9
COc1ccc(-c2[nH]ncc2CN2CCC(OCc3cccnc3)CC2)c(F)c1 | -37.1
C=CCN(C(=O)Nc1ccc(Cl)cc1)C1CC(=O)N(c2ccc(OC)cc2)C1=O (centres unmarked) | -14.8
COc1cc(OC)cc(C(=O)N2CCN(C(=O)c3ccc(OC)c(OC)c3)CC2)c1 | -14
O=C(NN1CC(C(=O)OCc2ccc(Br)cc2)CC1=O)c1ccccc1 (centres unmarked) | -21.2
Cc1cccc(-n2c(C)cc(/C=N\NC(=O)c3ccco3)c2C)c1 | -12.8
Cc1ccc(NC(=O)CC2C(=O)NCCN2C(=O)c2ccc(F)cc2)cc1 (centres unmarked) | -26.3

SMILES | hERG current change (%, negative = inhibition) at 10uM [%]
CCN(CC)CCCNC(=O)Cn1cnc2ccc(S(=O)(=O)N3CCC(C)CC3)cc2c1=O | -0.31
COC(=O)[C@@]1(Cc2ccc(OC)cc2)[C@H]2c3cc(C(=O)N(C)C)n(CCSCCO)c3C[C@H]2CN1C(=O)c1ccccc1 | -18.4
O=C(OCC(=O)N1CCCC1=O)C1CCN(S(=O)(=O)c2ccc(Cl)c(C(F)(F)F)c2)CC1 | 5.31
COCC1CCN(Cc2nc(-c3ccc4c(c3)OCO4)no2)C1 (centres unmarked) | -17.1
Cc1cc(C)c2nc(N(CCCN(C)C)C(=O)C3=COCCO3)sc2c1.Cl | -65.9
CCOc1ccc(/C=N/NC(=O)c2csc(C)c2C)c(OCC)c1 | 6.43
Cc1nc2scc(C)n2c(=O)c1S(=O)(=O)NCCc1ccc(Cl)cc1 | 7.69
Cn1c(=O)[nH]c(=O)c2c1nc(N1CCCCCC1)n2CCCSc1nc2ccccc2o1 | -38.3
Cc1ccc(S(=O)(=O)c2nc(-c3ccccc3)oc2NCCN2CCOCC2)cc1 | 3.12
COc1ccc(C(=O)N/N=C/c2ccc(OC)c(CN3CCCc4ccccc43)c2)cc1 | -11.9
COc1ccc(CCN2C(=O)CC(N3CCN(S(=O)(=O)c4ccccc4)CC3)C2=O)cc1 (centres unmarked) | -18.7
O=C(NCCCNC(=O)c1ccc(Cl)cc1Cl)c1ccccn1 | -2.08
Cc1cccc(NC2=NC(C)(C)N=C(N)N2)c1C | 16.5
CC(NCCc1ccc(O)cc1)C(O)c1ccc(O)cc1.Cl (centres unmarked) | 5.08
O=S(=O)(NC1CCCC1)c1cccc(S(=O)(=O)N2CCC(n3nnc4ccccc43)CC2)c1 | -26
N=c1c(C(=O)NCc2ccccc2)cc2c(=O)n3ccccc3nc2n1Cc1ccco1 | -76.4
COC(=O)c1cc(C(=O)CC(C)C)c[nH]1 | 16.7
Cc1cccc(CSc2nc3ccncc3n2CC(=O)Nc2cc(C)cc(C)c2)c1 | 9.09
O=C(/C=C\Nc1ccc2c(c1)OCO2)c1cccs1 | 17.6
CC(=O)c1ccc(OC(=O)Cc2cccc3ccccc23)cc1 | 3.13
CCOC(=O)CNC(=O)c1ccc(C)cc1 | 4.88
